The values below come from PubChem BioAssay (NCI).

Several values for one entry are separate records, joined by “and”; a condition that tells them apart may be missing. Equal entries are not always repeated. Compounds without any hit were thinned out: in the full panel of roughly 83,000, 20% have a hit.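 A percent growth of 40 corresponds to 60% growth inhibition; 0 means no net growth; -100 means all cells died. Active threshold: below 10.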 Activity calls are given as the source filed them.

Some test systems named below: SR leukemia; RPMI-8226 leukemia; OVCAR-8 ovarian; OVCAR-5 ovarian; OVCAR-4 ovarian; SK-OV-3 ovarian; IGROV1 ovarian; OVCAR-3 ovarian; HS 578T breast; NCI/ADR-RES ovarian; T-47D breast; BT-549 breast; MDA-MB-435 melanoma; SW-620 colon; HCT-116 colon; HCC-2998 colon; KM12 colon; MCF7 breast.
Common to all, as to test: NCI-60 one-dose screen, 48 h (100 = growth as untreated, 0 = no growth, -100 = all killed)
Holding throughout (conditions): 10 µM unless noted

On to `CC(C)(C)OC(=O)CC1(O)CCCCC1`, for which the growth with SR leukemia was 105% (inactive); with RPMI-8226 leukemia, 107% (inactive); with OVCAR-8 ovarian, 108% (inactive); with OVCAR-5 ovarian, 115% (inactive); in the experiment with OVCAR-4 ovarian, 97.9% (inactive); in the experiment with SK-OV-3 ovarian, 105% (inactive). The growth in the experiment with IGROV1 ovarian is 114% (inactive); in the experiment on OVCAR-3 ovarian, 108% (inactive); with HS 578T breast, 102% (inactive); in the experiment on NCI/ADR-RES ovarian, 107% (inactive); in the experiment with T-47D breast, 99.8% (inactive); with BT-549 breast, 110% (inactive). Moreover, the growth in the experiment with MDA-MB-435 melanoma was 102% (inactive); with SW-620 colon, 103% (inactive); with HCT-116 colon, 102% (inactive); in the experiment with HCC-2998 colon, 106% (inactive); with KM12 colon, 107% (inactive).

On to `O=c1[nH]c(=O)c2[nH]c(=O)[nH]c2[nH]1`, for which the growth was 114% (inactive) with SR leukemia; 101% (inactive) in the experiment on RPMI-8226 leukemia; 102% (inactive) in the experiment with OVCAR-8 ovarian; 99.7% (inactive) in the experiment on OVCAR-5 ovarian; 109% (inactive) in the experiment with OVCAR-4 ovarian; 115% (inactive) in the experiment on SK-OV-3 ovarian. The growth in the experiment with IGROV1 ovarian is 106% (inactive); in the experiment on OVCAR-3 ovarian, 107% (inactive); in the experiment on HS 578T breast, 102% (inactive); with NCI/ADR-RES ovarian it was 106% (inactive); in the experiment with T-47D breast, 103% (inactive); in the experiment with BT-549 breast, 90.8% (inactive). Further, the growth is 100% (inactive) with MDA-MB-435 melanoma, 94.3% (inactive) in the experiment with SW-620 colon, 107% (inactive) in the experiment with HCC-2998 colon and 104% (inactive) in the experiment on KM12 colon.

In the case of `CCN(C)c1ccccc1`, the growth was 93.3% (inactive) with SR leukemia; 104% (inactive) in the experiment on RPMI-8226 leukemia; 98.2% (inactive) in the experiment with OVCAR-8 ovarian; 115% (inactive) with OVCAR-5 ovarian; 109% (inactive) in the experiment on OVCAR-4 ovarian; 89.6% (inactive) with SK-OV-3 ovarian. Moreover, the growth was 113% (inactive) with IGROV1 ovarian; 108% (inactive) with OVCAR-3 ovarian; 96.2% (inactive) in the experiment with HS 578T breast; 97.3% (inactive) in the experiment on NCI/ADR-RES ovarian; 105% (inactive) with T-47D breast; 84.2% (inactive) in the experiment on BT-549 breast. Also, the growth with MDA-MB-435 melanoma is 104% (inactive); with MCF7 breast, 90.7% (inactive); in the experiment with HCT-116 colon, 106% (inactive); with HCC-2998 colon it was 107% (inactive); in the experiment with KM12 colon, 109% (inactive).

Turning to `O=C1Cc2ccccc2C(=O)N1`, the growth in the experiment with SR leukemia was 30.4% (inactive); with RPMI-8226 leukemia it was 48.9% (inactive); with OVCAR-8 ovarian it was 56.2% (inactive); in the experiment on OVCAR-5 ovarian it was 96.1% (inactive); in the experiment on OVCAR-4 ovarian it was 63.4% (inactive); in the experiment with SK-OV-3 ovarian, 98.9% (inactive). In addition, the growth with IGROV1 ovarian was 76.8% (inactive); in the experiment with OVCAR-3 ovarian, 76.3% (inactive); with HS 578T breast it was 103% (inactive); in the experiment on NCI/ADR-RES ovarian, 91.8% (inactive); with T-47D breast, 71.1% (inactive); in the experiment with BT-549 breast, 101% (inactive). Also, the growth with MDA-MB-435 melanoma is 99.4% (inactive); in the experiment with MCF7 breast it was 56.8% (inactive); in the experiment on HCT-116 colon, 6.29% (active); with HCC-2998 colon it was 103% (inactive); in the experiment on KM12 colon, 102% (inactive).

Take `CCc1ccccc1-n1[nH]c(C)c(C=N)c1=O`: the growth is 94.8% (inactive) with SR leukemia; 107% (inactive) in the experiment with RPMI-8226 leukemia; 118% (inactive) in the experiment with OVCAR-8 ovarian; 110% (inactive) with OVCAR-5 ovarian; 114% (inactive) in the experiment with OVCAR-4 ovarian; 119% (inactive) with SK-OV-3 ovarian. Besides, the growth is 112% (inactive) in the experiment on IGROV1 ovarian; 124% (inactive) in the experiment on OVCAR-3 ovarian; 99.2% (inactive) with HS 578T breast; 106% (inactive) in the experiment with NCI/ADR-RES ovarian; 126% (inactive) with T-47D breast; 108% (inactive) with BT-549 breast. Moreover, the growth in the experiment with MDA-MB-435 melanoma is 104% (inactive); in the experiment on MCF7 breast it was 94.1% (inactive); in the experiment on HCC-2998 colon it was 118% (inactive); in the experiment on KM12 colon it was 102% (inactive).

Consider `O=c1[nH]c(=S)[nH]n1C(=S)n1[nH]c(=S)[nH]c1=O`, for which the growth in the experiment with SR leukemia is 99.7% (inactive); in the experiment on RPMI-8226 leukemia, 99% (inactive); with OVCAR-8 ovarian, 101% (inactive); with OVCAR-5 ovarian it was 105% (inactive); in the experiment with OVCAR-4 ovarian, 112% (inactive); in the experiment with SK-OV-3 ovarian, 109% (inactive). For the same compound, the growth with IGROV1 ovarian is 101% (inactive); in the experiment with OVCAR-3 ovarian, 110% (inactive); in the experiment on HS 578T breast, 98.5% (inactive); in the experiment with NCI/ADR-RES ovarian, 95.2% (inactive); in the experiment on T-47D breast it was 92% (inactive); in the experiment on BT-549 breast it was 108% (inactive). For the same compound, the growth in the experiment on MDA-MB-435 melanoma was 110% (inactive); in the experiment with SW-620 colon, 98.5% (inactive); in the experiment with HCT-116 colon, 102% (inactive); in the experiment on HCC-2998 colon it was 99.6% (inactive); with KM12 colon, 98.4% (inactive).

As for `CC1(C)CC(=O)NC1=O`, the growth in the experiment with SR leukemia was 95.9% (inactive); in the experiment with RPMI-8226 leukemia it was 108% (inactive); in the experiment with OVCAR-8 ovarian it was 98.9% (inactive); in the experiment with OVCAR-5 ovarian, 94.8% (inactive); with OVCAR-4 ovarian, 102% (inactive); in the experiment with SK-OV-3 ovarian, 104% (inactive). Moreover, the growth was 110% (inactive) with IGROV1 ovarian; 103% (inactive) in the experiment on OVCAR-3 ovarian; 112% (inactive) with HS 578T breast; 103% (inactive) in the experiment on NCI/ADR-RES ovarian; 91.5% (inactive) in the experiment with T-47D breast; 104% (inactive) with BT-549 breast. In addition, the growth in the experiment with MDA-MB-435 melanoma is 94.9% (inactive); with MCF7 breast it was 93.6% (inactive); in the experiment on HCT-116 colon, 96.5% (inactive); with HCC-2998 colon it was 102% (inactive); in the experiment on KM12 colon it was 102% (inactive).

In the case of `CC1=CC(=O)C=CC1=Nc1ccc(N(C)C)cc1`, the growth with SR leukemia is 29.3% (inactive); with RPMI-8226 leukemia it was 66.5% (inactive) and -4.07% (active); with OVCAR-8 ovarian it was 85.7% (inactive) and 52% (inactive); with OVCAR-5 ovarian it was 140% (inactive) and 83.9% (inactive); in the experiment with OVCAR-4 ovarian it was 44.9% (inactive) and 21.1% (inactive); in the experiment on SK-OV-3 ovarian it was 94.2% (inactive) and 71.8% (inactive). In addition, the growth was 88.5% (inactive) and 49.4% (inactive) in the experiment with IGROV1 ovarian; 69.4% (inactive) and -93.6% (active) with OVCAR-3 ovarian; 109% (inactive) in the experiment with HS 578T breast; 78.1% (inactive) and 37.9% (inactive) in the experiment with NCI/ADR-RES ovarian; 69.1% (inactive) and -24.8% (active) in the experiment on T-47D breast; 79% (inactive) and 27.8% (inactive) in the experiment on BT-549 breast. The growth is 59.4% (inactive) and 6.47% (active) in the experiment with MDA-MB-435 melanoma; 89.9% (inactive) and 6.86% (active) in the experiment on MCF7 breast; 84.3% (inactive) and 2.64% (active) with HCT-116 colon; 98.4% (inactive) and 59.1% (inactive) in the experiment with HCC-2998 colon; 83.4% (inactive) and 25.2% (inactive) in the experiment with KM12 colon.

Consider `CCOC(=O)c1ccc(N2C(=O)C(Cl)(c3ccccc3)C2c2ccco2)cc1` (stereo unspecified), for which the growth with SR leukemia was 76.1% (inactive); with RPMI-8226 leukemia, 43% (inactive); in the experiment with OVCAR-8 ovarian, 90.2% (inactive); with OVCAR-5 ovarian, 98.2% (inactive); with OVCAR-4 ovarian, 90.4% (inactive); in the experiment with SK-OV-3 ovarian, 104% (inactive). For the same compound, the growth was 99.1% (inactive) with IGROV1 ovarian; 78.8% (inactive) in the experiment with OVCAR-3 ovarian; 69.6% (inactive) in the experiment on HS 578T breast; 91.3% (inactive) in the experiment with NCI/ADR-RES ovarian; 30.4% (inactive) in the experiment with T-47D breast; 76.5% (inactive) with BT-549 breast. Moreover, the growth is 93.4% (inactive) with MDA-MB-435 melanoma; 77.6% (inactive) in the experiment with SW-620 colon; 54% (inactive) in the experiment on HCT-116 colon; 95.8% (inactive) in the experiment with HCC-2998 colon; 83.5% (inactive) in the experiment with KM12 colon.
